From PubChem BioAssay AID1508600 (Functional Genomics Laboratory (NCATS/FGL), 2020)
The whole screen tested about 53,000 sequences, of which about 3,700 (7%) were called active.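 Rule for the calls: active = gene knockdowns whose robust z-score for IL-1 alpha signal is at least 2 or at most -2, so actives lie on both sides; inactive = the rest.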 The sample as a whole holds a higher share of actives than the screen did.

Experiment: Components of the Cytosolic LPS Sensing Pathway: Gene Identification via Genome-wide siRNA Screen
Conditions: RAW264.7 macrophages, IL-1a HTRF, actives lie on both sides, screened at 100 nM (by protocol), cells primed 5 h with Pam3CSK4 first
Description: Non-canonical inflammasome activation by cytosolic LPS is a critical component of the host response to Gram-negative bacterial infection, however we lack a comprehensive understanding of the cellular processes that control this pathway. Here we describe a genome-wide siRNA screen to identify genes regulating the mouse macrophage IL-1 alpha response to cytosolic LPS.
RAW264.7 cells were maintained in complete DMEM media, comprising DMEM with 4.5 g/L glucose, 10% FBS (Gemini Bio-Products, West Sacramento, CA), 2 mM Glutamine (Lonza) and 20 mM HEPES (Lonza), hereafter complete DMEM.
The RNAi screen was conducted in 384-well format using the Ambion Silencer Mouse Genome siRNA Library (#4391425), which consists of three unique, nonoverlapping, nonpooled siRNAs for each of 17,000 gene targets. siRNA reagents ([…]) were stamped into 384-well white flat-bottom microplates (Corning, 3570) using a Velocity11 VPrep liquid handling system (Agilent) integrated into a BioCel robotic platform (Agilent) in columns 1-22, leaving columns 23-24 empty for negative (Ambion, Negative control #1) and positive (mouse Casp4) controls, respectively. The median value of each plate's negative control column was used to normalize sample wells, and the positive control was used to assess transfection efficiency and assay performance.
Lipofectamine RNAiMAX Transfection Reagent ([…]; Invitrogen) was added in […] serum-free, antibiotic-free media to plate wells using a Thermo Scientific Matrix WellMate and Microplate Stacker. Plates were incubated for 45 min at room temperature to allow for the sufficient formation of siRNA-lipid complexes. Cells were seeded at a density of 1x10^4 cells per well in 20 microL media containing 20% (vol/vol) FBS without antibiotics. The final concentration of siRNA in each well was 100 nM. Cells were cultured for 48h at 37 degrees C in 5% CO2 before addition of […] of TLR ligand Pam3CSK4 for 5 hours. The medium was then removed, replaced with […] growth media and cell were transfected with […] of LipidA and TransIT-TKO (Mirus) for 24 hour. At the end of the LipidA treatment, […] of supernatant was transferred to a 384 Greiner Bio-one non-binding low volume plate and […] of IL-1a HTRF reagent (Cisbio, 62MIL1APEH) was added and incubated at room temperature overnight. The plates were read on an EnVision plate reader (PerkinElmer). Cell viability was measured by adding 20ul Cell Titer Glo to the original plate and running a luminescence read on the EnVision. The quantified IL-1a signal for each siRNA gene-targeted well was divided by the median of the negative control wells and multiplied by 100 to achieve a negative control normalized value for each well/siRNA. This normalized value was then used to generate a robust z-score by first taking the log of each value and then by subtracting the median and dividing by the […].

z-score, active:
GGUUCCAUGUUCAGAAUUUTT against Alg9 2.04, CCCAGCACAUGCUAUCUCUTT against Zbtb21 -2.6, GGUCUUAUGUAAGUGGUAUTT against Ociad1 -2.03, GAUCUUAGCUGUGUGUGUGTT against Pf4 -2.57, GGUUGUGCAACACAGCUCUTT against Olfr218 -2.31, GCUCAACUUACGUUCACUCTT against Vps72 -2.53, GGCGAGAAGGAAAUGUACATT against Arpc3 2.62, GGCGAAGGGCAAGAAUAAATT against Hes1 2.16, GGUCACAAAGAAGAAUCACTT against Heg1 -2.31, GGAAAGUCCUUCAUCAGCATT against Cep120 -2.91, GGUGAAAUCCAUUAAAGAATT against Fth1 -2.06, GAAACUUUGAGUCCUCCAGTT against Dop1b 3.22, CCUACUUUGGACUCUUUCATT against Tnfsf12 -2.25, GGAAUUUGAUUCUCUGCCUTT against Zfp646 2.96, GGCUUAAGCAGACGUGUCATT against Lhx8 -2.14, GCUGGUCUAUGUGGAAAGGTT against Brap 2.32, CGAUGAUAAAACGAACAAGTT against Plppr5 2.78, GCCAAGAAUAGCAUUACUGTT against Abraxas1 -2.45, CCAAUGUGCGAGCAAAGAUTT against Arid5a 2.48, GGUGACACACUAGUAGACUTT against Sclt1 3.47, CGAAGUGGUCAAGUUCUCUTT against Fbxo17 -2.09, CCCUGAAGUUUAUGCAACATT against Ttyh2 -3.02

z-score, inactive:
CCAUCUGUAACGGAUCUGATT against Prorsd1 0.893, GCGUAAAUCUCCACACUACTT against Vmn1r54 -1.57, CGGCGACAUUGUUUUGCUATT against Acvr2a 1.19, CCUUAGCAAUGGGAUUGAUTT against Rasl12 0.448, CCAUGGAAUUCAAUUCCUUTT against Vmn2r66 0.0798, GCUGAUCCACGACUACUUGTT against Rab10os 1.24, GGUUUUGAGAAGAUAACUCTT against Zfp236 0.67, GGCAGUCAGCUAAUGCUUATT against Pros1 -0.372, GGAUGGACCUUCAGAAAAGTT against Srrm4 -1.63, GCAUUUCAGCAGAACAAUATT against Phldb1 0.5, GGCUUUUUCUACAUGCGCCTT against Olfr1104 -0.236, GUUUGAGUCUGGAGACGUGTT against Commd4 0.917, GGACUUCUCUGGGACUUCATT against Syt9 0.406, GCACAUAUCACGCUACCUGTT against Lrrc75b -0.0605, GGGAUAGCUGUCUUUCAUUTT against Extl3 -1.02, GGCUUCCAAGCCUAAAGCUTT against H1f3 -0.266, GCAUGGCUAUUUAACAUUCTT against Rpl7l1 0.171, GGCCUCUCAAAAUCUUCCUTT against Galnt11 -1.46, GGAAGAAGAAGACCAGGGATT against Parvb -0.0188, GGCAUUCAGAAAUCCAGUATT against Zdhhc2 -0.942, GCUUUCGCCAAUAAAAAAGTT against Slc13a2 0.265, GCUGAAGGGACUCUAACCATT against Ihh 0.715, GGCAUUUUCACAAAAGACUTT against Rab23 -1.43, GGGACUGUACUCAUUUCUATT against Rnf138rt1 -0.67, GGACAGUUCUAAAAUUCCCTT against Olfr780 -1.73, GCCAGAUCAUUGUAUCAAUTT against Tmx3 1.27, CCUACGUCAUUUCAGCACCTT against Hc 0.356, GGGCAAGAUGGUCAGUAGATT against Tpt1 0.627, GGAAACGUAUGAACAAUAATT against Sema4f 0.896, CCAAUGAGAGUUCUAUGAUTT against Cxxc4 -0.192, GGCAACUUUGUUAUAUACATT against Ctr9 0.212, GGAUGAAAGAAAAGAAACUTT against Hoxd11 -0.335, GGAUCUAUUCUCUCUGAUGTT against Prune2 1.03, GGAAACCUACUGUUGCACUTT against Wdr59 -0.627, GGAGGCUGCAAUAGAGGAGTT against Defa20 1.23, GGAUCUGGAGAAGAUGAUGTT against Ret -0.822, CCAUUAAUUACGUGUUUGUTT against Dixdc1 -0.104, GGGAUUGGAAGAGAAAUGGTT against Hsd11b1 0.362, GCAAAUUAGGCUCUUAUCCTT against 4930402H24Rik -0.333, GGUGGAGAAGAGUUUCUGCTT against Gpr132 0.375, GCUGUAAGCUACCGUCUGUTT against Panx2 1.54, GGUGAAGAUUGACAAGAAATT against Spout1 0.254, GGAGAAAAAGAGAAGUAUUTT against Skint9 -0.874, GCCUGAAGAGAGUCUUAUCTT against Bnip5 1.09, GGUAUACACAUGAAAACCATT against Ccdc137 -0.548, GCCCUGAACUACCUAGAAATT against Alg5 1.58, GCAGCUUAGUGAUUUGAAATT against Tex21 -1.24, GCCCGAUUAAAAUAAAUUGTT against Arih2 0.636, CGAACACUAAGCUUUGAUATT against Rab11fip2 -0.493, GCAAUGGAACCACCUCUGATT against Zic5 1.41, GGGCCAAUUCUGAAACUUGTT against Il1f5 0.669, GCGAAUGUGUGUAUUCUGGTT against BC055324 -0.791, GGAAGGUGCUAAAAAUAUATT against Pdhx 0.23, CCUUCAACUAUGGCAAAUATT against Cacul1 -0.241, GGCCCAGUCCGAUAUUCUATT against Phxr4 -0.797, GUUACCUCGUGGAAAGCAUTT against Vmn1r43 -0.345, GGUGAAGCUGAAGAAGUACTT against Chst12 0.975, GCUUUUUAUCCGUGUCGAUTT against 4930474N05Rik 0.501, GGAAGACUUCGUGUUGACATT against Proz 0.223, GGAUCAUUCUGUGAACAAGTT against Ly6h 1.52, UUCUACUGGGCUUAACCAGTT against Olfr1032 1.86, GGAGGUUUUACUCAAACAUTT against Sec14l2 1.35, GCACGGUCAAGUUUUGAUUTT against Prkaa2 -0.792, GAUCUUCCUGACAGUGGUGTT against Psors1c2 -0.15, GGAAGAAGUCUGAUACAUCTT against Samd5 0.572, GCACUUCGAAGAAAUAAAATT against Ahsa2 0.396, GGUCGUCCAGCUGAAGAACTT against Mecr 0.721, CCCUCCGUGUUUUUAAGAUTT against Tbl2 0.176, GCAACGCAGUACUCUACCCTT against Tns2 0.557, GGUGUACCCUGAAUUUGAATT against Wdr62 -1.67, GGAGACAUAUGAAGAGAUATT against Lsm3 -0.702, GCGAUUCUGUAAAGAGCGCTT against Nme1 1.9, GGUGGAACCCAAUGACACCTT against Cers5 1.21, GCCCAUAGUAUAAAAUACCTT against Dzip1 1.06, GGCUCUUAGAAAAAUGUUATT against Olfr1156 -0.816, GGAGAAGGAUCUGAACGAGTT against Nog -1.24, GCUAAACAGACAACUCAACTT against Rufy2 1.04, GGAUUAGCCUGGUCCUUUUTT against Dusp14 0.989, GGACACAGCAAGGAAGAAATT against Mad2l1bp 0.335, GGCAGAAACGUGGACUAAATT against Mmp12 -1.29, GGAGCCAUGCUAAGAGCAUTT against Dbil5 0.494, GGGAAAUGGAAAGCAUUCUTT against Olfr374 1.41, CCACAUACUCUAAUGAAGUTT against Casp1 0.176, GGAGAACAAGAUCUUACAGTT against Cby2 -0.703, CCCAUCUUUGCAACAUAUCTT against Scgb2b20 -1.43, GGCAGUGAAGAGAAGAAGUTT against Trub2 -0.835
